Measurements from PubChem BioAssay AID1159580 (chemical genetic matrix, 2015).
The campaign covered roughly 5,500 compounds. About 2,000 (36%) were called active. Not shown: some 18% with an inconclusive outcome. Cut-off read from the data, not from the text of the source: active = normalized growth mostly below about 0.91 (no sharp cut-off); inconclusive = no clear call, values can overlap the other calls; inactive = mostly above about 0.92. The list shows a part of the results.

Assay: chemical genetic growth profiling, strain panel (AID 1159580);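 note: tested at 20 µM; growth read once vehicle control cultures reached saturation at 30 °C; 1 = growth at the plate median or of vehicle wells; lower values mean less growth of the strain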
Conditions: growth OD

Measured: normalized growth

CC(=O)OCC1=C(C(=O)O)N2C(=O)[C@@H](NC(=O)CSc3ccncc3)[C@H]2SC1
inactive: S. cerevisiae deletion strains, locus YJR043C, strain POL32, active compounds read low 0.959 | S. cerevisiae deletion strains, locus YJR066W, strain TOR1, active compounds read low 0.987 | S. cerevisiae deletion strains, locus YKL009W, strain mrt4, active compounds read low 1 | S. cerevisiae deletion strains, locus YKL068W, active compounds read low 0.982 | S. cerevisiae deletion strains, locus YKL085W, strain MDH1 (second series), active compounds read low 0.975 | S. cerevisiae deletion strains, locus YKL085W, strain MDH1, active compounds read low 0.975 | S. cerevisiae deletion strains, locus YKL160W, strain elf1, active compounds read low 1.03 | S. cerevisiae deletion strains, locus YKR001C, strain vps1, active compounds read low 0.994 | S. cerevisiae deletion strains, locus YKR026C, strain gcn3, active compounds read low 1.03 | S. cerevisiae deletion strains, locus YKR091W, strain srl3, active compounds read low 1.02 | S. cerevisiae deletion strains, locus YLL001W, strain dnm1, active compounds read low 1.02 | S. cerevisiae deletion strains, locus YLL026W, active compounds read low 1.01 | S. cerevisiae deletion strains, locus YLL041C, strain sdh2, active compounds read low 1.02 | S. cerevisiae deletion strains, locus YLR027C, strain aat2, active compounds read low 1.02 | S. cerevisiae deletion strains, locus YLR039C, strain RIC1, active compounds read low 0.981 | S. cerevisiae deletion strains, locus YLR058C, strain SHM2, active compounds read low 0.985 | S. cerevisiae deletion strains, locus YLR102C, strain apc9, active compounds read low 0.988 | S. cerevisiae deletion strains, locus YLR113W, strain HOG1, active compounds read low 0.974 | S. cerevisiae deletion strains, locus YLR221C, strain rsa3, active compounds read low 1.03 | S. cerevisiae deletion strains, locus YLR258W, strain gsy2, active compounds read low 1.01 | S. cerevisiae deletion strains, locus YLR262C, strain YPT6 (second series), active compounds read low 1.07 | S. cerevisiae deletion strains, locus YLR262C, strain YPT6, active compounds read low 0.926 | S. cerevisiae deletion strains, locus YLR268W, strain sec22, active compounds read low 0.957 | S. cerevisiae deletion strains, locus YLR320W, strain mms22, active compounds read low 1 | S. cerevisiae deletion strains, locus YLR330W, strain CHS5, active compounds read low 0.98 | S. cerevisiae deletion strains, locus YLR342W, strain FKS1 (second series), active compounds read low 0.986 | S. cerevisiae deletion strains, locus YLR342W, strain FKS1, active compounds read low 1.03 | S. cerevisiae deletion strains, locus YLR357W, strain rsc2, active compounds read low 1.05 | S. cerevisiae deletion strains, locus YLR370C, strain arc18, active compounds read low 1.01 | S. cerevisiae deletion strains, locus YLR371W, strain rom2, active compounds read low 0.994 | S. cerevisiae deletion strains, locus YLR384C, strain iki3, active compounds read low 1.04 | S. cerevisiae deletion strains, locus YLR418C, strain cdc73, active compounds read low 1.05 | S. cerevisiae deletion strains, locus YML016C, strain PPZ1, active compounds read low 0.987 | S. cerevisiae deletion strains, locus YML032C, strain rad52, active compounds read low 0.992 | S. cerevisiae deletion strains, locus YML120C, strain ndi1, active compounds read low 1.03 | S. cerevisiae deletion strains, locus YML124C, strain tub3, active compounds read low 0.994 | S. cerevisiae deletion strains, locus YMR058W, strain fet3, active compounds read low 1.01 | S. cerevisiae deletion strains, locus YMR078C, strain ctf18, active compounds read low 0.987 | S. cerevisiae deletion strains, locus YMR125W, strain sto1, active compounds read low 1.02 | S. cerevisiae deletion strains, locus YMR129W, active compounds read low 1.02 | S. cerevisiae deletion strains, locus YMR205C, strain PFK2, active compounds read low 1.02 | S. cerevisiae deletion strains, locus YMR223W, strain ubp8, active compounds read low 1.01 | S. cerevisiae deletion strains, locus YMR231W, strain pep5, active compounds read low 1.01 | S. cerevisiae deletion strains, locus YMR263W, strain SAP30, active compounds read low 1 | S. cerevisiae deletion strains, locus YMR307W, strain GAS1, active compounds read low 0.972 | S. cerevisiae deletion strains, locus YNL067W, strain RPL9B, active compounds read low 1.01 | S. cerevisiae deletion strains, locus YNL071W, strain lat1, active compounds read low 1.01 | S. cerevisiae deletion strains, locus YNL183C, strain NPR1, active compounds read low 0.924 | S. cerevisiae deletion strains, locus YNL209W, strain ssb2, active compounds read low 1.02 | S. cerevisiae deletion strains, locus YNL233W, strain BNI4, active compounds read low 1.02 | S. cerevisiae deletion strains, locus YNL248C, strain rpa49, active compounds read low 1.02 | S. cerevisiae deletion strains, locus YNL250W, strain rad50, active compounds read low 0.99 | S. cerevisiae deletion strains, locus YNL271C, strain bni1, active compounds read low 1 | S. cerevisiae deletion strains, locus YNL298W, strain CLA4, active compounds read low 0.992 | S. cerevisiae deletion strains, locus YNL307C, strain MCK1, active compounds read low 0.993 | S. cerevisiae deletion strains, locus YNL322C, strain KRE1 (second series), active compounds read low 1.03 | S. cerevisiae deletion strains, locus YNL322C, strain KRE1, active compounds read low 0.997 | S. cerevisiae deletion strains, locus YNR049C, strain mso1, active compounds read low 1.02 | S. cerevisiae deletion strains, locus YNR052C, strain pop2, active compounds read low 0.991 | S. cerevisiae deletion strains, locus YOL012C, strain htz1 0.881 | S. cerevisiae deletion strains, locus YOL147C, strain pex11, active compounds read low 1 | S. cerevisiae deletion strains, locus YOR001W, strain rrp6, active compounds read low 1.04 | S. cerevisiae deletion strains, locus YOR061W, strain CKA2, active compounds read low 0.969 | S. cerevisiae deletion strains, locus YOR069W, strain VPS5, active compounds read low 0.985 | S. cerevisiae deletion strains, locus YOR070C, strain gyp1, active compounds read low 1.01 | S. cerevisiae deletion strains, locus YOR080W, strain dia2, active compounds read low 1.05 | S. cerevisiae deletion strains, locus YOR083W, strain WHI5, active compounds read low 1.05 | S. cerevisiae deletion strains, locus YOR106W, strain vam3, active compounds read low 1.05 | S. cerevisiae deletion strains, locus YOR136W, strain idh2, active compounds read low 0.983 | S. cerevisiae deletion strains, locus YOR144C, strain elg1, active compounds read low 0.985 | S. cerevisiae deletion strains, locus YOR184W, strain ser1, active compounds read low 0.995 | S. cerevisiae deletion strains, locus YOR231W, strain MKK1, active compounds read low 0.985 | S. cerevisiae deletion strains, locus YOR265W, strain rbl2, active compounds read low 1.02 | S. cerevisiae deletion strains, locus YOR270C, strain vph1, active compounds read low 1.07 | S. cerevisiae deletion strains, locus YOR290C, strain snf2, active compounds read low 0.998 | S. cerevisiae deletion strains, locus YOR316C, strain cot1, active compounds read low 0.981 | S. cerevisiae deletion strains, locus YPL051W, strain arl3, active compounds read low 1.04 | S. cerevisiae deletion strains, locus YPL078C, strain atp4, active compounds read low 1.05 | S. cerevisiae deletion strains, locus YPL106C, strain sse1, active compounds read low 1.02 | S. cerevisiae deletion strains, locus YPL240C, strain hsp82, active compounds read low 1.02 | S. cerevisiae deletion strains, locus YPL241C, strain CIN2, active compounds read low 0.988 | S. cerevisiae deletion strains, locus YPL256C, strain CLN2, active compounds read low 1.01 | S. cerevisiae deletion strains, locus YPR119W, strain clb2, active compounds read low 0.982 | S. cerevisiae deletion strains, locus YPR141C, strain kar3, active compounds read low 0.991 | S. cerevisiae deletion strains, locus YPR163C, strain tif3, active compounds read low 0.991 | S. cerevisiae deletion strains, locus YPR167C, strain met16, active compounds read low 1 | S. cerevisiae deletion strains, strain wtn01, active compounds read low 0.995 | S. cerevisiae strains, strain wild type, active compounds read low 0.982
